The structures appear in SMILES notation. The panel holds about 83,000 compounds, 20% with a hit somewhere; the sample as a whole holds those more often.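 Method: cells in 96-well plates; compound added at one concentration; 48 h incubation; percent growth measured; values under 10 scored active.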 Values without a mark were called inactive. The source made the active and inactive calls.

This note sets out measurements from PubChem BioAssay (NCI).

Test systems include T-47D breast; BT-549 breast; MDA-MB-435 melanoma; SW-620 colon; MCF7 breast; HCT-116 colon; HCC-2998 colon; KM12 colon.
Common to all, as to test: NCI-60 one-dose screen, 48 h (100 = growth as untreated, 0 = no growth, -100 = all killed)
Holding throughout (settings): 10 µM unless noted

On to `Cc1ccc(S(=O)(=O)n2cc(C(=O)C(=O)N3CCOCC3)c3ccccc32)cc1`, for which the growth was 74.8% with T-47D breast; 87.5% with BT-549 breast; 104% with MDA-MB-435 melanoma; 101% with SW-620 colon; 99.4% with MCF7 breast; 87.1% in the test on HCT-116 colon. Further, the growth in the test with HCC-2998 colon is 99.6%; in the test on KM12 colon, 98.7%.
Turning to `C=C[C@@H]1C[C@H](O)Cc2cc(F)ccc2N1`, the growth was 108% in the test with T-47D breast; 96.9% in the test with BT-549 breast; 93.8% in the test with MDA-MB-435 melanoma; 98.7% in the test with SW-620 colon; 107% in the test on MCF7 breast; 103% in the test on HCT-116 colon. The growth is 96.2% in the test on HCC-2998 colon and 100% with KM12 colon.
Turning to `COc1ccc2c(c1)C(c1cc(OC)c3c(c1)OCO3)C1=C(COC1=O)N2` (stereo not drawn), the growth is 52.4% in the test with T-47D breast; 23.4% in the test with BT-549 breast; -13.5% (active) in the test with MDA-MB-435 melanoma; 23.3% with SW-620 colon; 16.2% in the test on MCF7 breast; 12.7% in the test on HCT-116 colon. The growth in the test with HCC-2998 colon was 10.6%; in the test with KM12 colon, 9.2% (active).
Regarding `N#Cc1c(-c2ccccc2)cc(-c2ccccc2)n(CC(=O)NO)c1=O`, the growth in the test with T-47D breast is 14.9%; with BT-549 breast, 1.67% (active); in the test with MDA-MB-435 melanoma, 49.8%; in the test on SW-620 colon, 59.8%; in the test on MCF7 breast, 21.9%; in the test with HCT-116 colon, 40.7%. Moreover, the growth was 86.5% in the test with HCC-2998 colon and 41.2% in the test on KM12 colon.
For the compound `O=C(Nc1cccc(-n2cc(-c3ccncc3)c(-c3ccc(Cl)c(O)c3)n2)c1)c1ccccc1`, the growth in the test with T-47D breast was 73.9%; with BT-549 breast, 83.4%; with MDA-MB-435 melanoma it was 56.2%; in the test with SW-620 colon, 76.9%; in the test on MCF7 breast it was 62.6%; in the test on HCT-116 colon it was 57.8%. Further, the growth in the test on HCC-2998 colon was 76.8%; in the test on KM12 colon, 70.1%.
Take `OB(O)c1cccc(-c2nc3ccc4[nH]ncc4c3c3c2CCCC3)c1F`: the growth was 54.1% in the test with T-47D breast; 30.2% with BT-549 breast; 44.4% in the test with MDA-MB-435 melanoma; 35.1% in the test with SW-620 colon; 62.5% with MCF7 breast; 20.9% with HCT-116 colon. For the same compound, the growth in the test on HCC-2998 colon is 71.4%; in the test with KM12 colon it was 28.7%.
`COC(=O)c1cc(=O)nc(N/N=C/c2ccco2)s1`: the growth was 87.8% with T-47D breast; 109% with BT-549 breast; 114% in the test on MDA-MB-435 melanoma; 108% in the test on SW-620 colon; 39.5% in the test with MCF7 breast; 93.8% in the test with HCT-116 colon. The growth with HCC-2998 colon is 102%; in the test on KM12 colon, 101%.
On to `Cn1cc(-c2cnc3ccc(NC(=O)Nc4ccc(F)c(Br)c4)cc3n2)cn1`, for which the growth with T-47D breast is -38.1% (active); in the test with BT-549 breast, 20.5%; in the test with MDA-MB-435 melanoma it was 21.5%; in the test on SW-620 colon, 39.8%; with MCF7 breast it was 3.7% (active); in the test with HCT-116 colon it was 22%. In addition, the growth in the test on HCC-2998 colon is 49.2%; with KM12 colon, 12.7%.
Consider `CCCCC(CC)OC(=O)C(Br)CC` (stereo not drawn), for which the growth with T-47D breast is 103%; in the test with BT-549 breast, 100%; with MDA-MB-435 melanoma, 109%; in the test with SW-620 colon it was 114%; in the test on MCF7 breast, 102%; with HCT-116 colon, 101%. Also, the growth is 104% with HCC-2998 colon and 101% in the test with KM12 colon.
As for `Cc1ccc(CSC(=N)N)cc1C`, the growth in the test on T-47D breast was 108%; with BT-549 breast, 98.1%; in the test on MDA-MB-435 melanoma it was 112%; in the test with SW-620 colon it was 102%; with MCF7 breast, 101%; in the test on HCT-116 colon, 105%. For the same compound, the growth is 100% in the test with HCC-2998 colon and 107% in the test with KM12 colon.
In the case of `c1coc(CNc2ccnc(Nc3ccc(OCCN4CCCCC4)cc3)n2)c1`, the growth with T-47D breast was 91.2%; in the test with BT-549 breast it was 97.5%; in the test with MDA-MB-435 melanoma it was 95.5%; in the test with SW-620 colon, 98.7%; in the test with MCF7 breast, 71.4%; with HCT-116 colon, 68.4%. In addition, the growth with HCC-2998 colon is 99.5%; in the test with KM12 colon, 84.8%.
Take `Cc1nc2ncccc2nc1Nc1ccc(S(=O)(=O)Nc2cncs2)cc1`: the growth in the test on T-47D breast was 82.7%; with BT-549 breast, 83%; with MDA-MB-435 melanoma it was 114%; in the test on SW-620 colon, 102%; in the test with MCF7 breast, 82.2%; with HCT-116 colon, 97.5%. Besides, the values for the growth in the test on HCC-2998 colon and in the test with KM12 colon were 95.1% and 97.7%, respectively.
Take `C=C[C@@H]1C[C@@H]2Cc3cc(Cl)ccc3N1O2`: the growth was 103% in the test on T-47D breast; 105% in the test with BT-549 breast; 92.5% with MDA-MB-435 melanoma; 96.7% in the test on SW-620 colon; 112% in the test on MCF7 breast; 98.2% with HCT-116 colon. Besides, the results for the growth in the test with HCC-2998 colon and in the test on KM12 colon were 94.2% and 97.3%, respectively.
For `Cc1ccc(C(=O)C2=Cc3cc4ccccc4n3Cc3cnnn32)cc1`, the growth in the test with T-47D breast was 77.8%; with BT-549 breast it was 89.4%; in the test on MDA-MB-435 melanoma, 71.7%; with SW-620 colon, 105%; with MCF7 breast, 90.9%; in the test with HCT-116 colon it was 94.1%. Moreover, the growth was 98.7% with HCC-2998 colon and 83.4% in the test on KM12 colon.
As for `O=C1CS/C(=N\Nc2cc(=O)[nH]c3ccccc23)N1c1ccccc1`, the growth is 89.6% in the test with T-47D breast; 95.3% in the test with BT-549 breast; 82.9% with MDA-MB-435 melanoma; 92.9% in the test on SW-620 colon; 92% in the test on MCF7 breast; 89.7% in the test on HCT-116 colon. Besides, the growth is 96% with HCC-2998 colon and 98.8% with KM12 colon.
`Cc1csc(NC(c2ccc(Br)cc2)c2c(C)nc3ccccn23)n1` (stereo not drawn): the growth in the test on T-47D breast is 75.6%; with BT-549 breast, 90.7%; in the test on MDA-MB-435 melanoma, 97.7%; with SW-620 colon, 88.1%; in the test on MCF7 breast, 83.3%; in the test with HCT-116 colon, 59.8%. For the same compound, the growth in the test with HCC-2998 colon is 117%; in the test with KM12 colon, 97.7%.
